Laboratory results as given in paper PMC4336329 (PLoS ONE, 2015).
Among all 310,000 compounds or so, about 2,200 (0.71%) showed an effect of 50% or more. Effects have a minus sign here. This excerpt belongs to a sample that is enriched for strong results.

Biological target: human ether-à-go-go-related gene (hERG) potassium channel (human, UniProt Q12809)
Assay: primary screen, population patch clamp on CHO cells stably expressing hERG; higher = less effect of the substance

human ether-à-go-go-related gene (hERG) potassium channel, sequence (Q12809 whole entry, looked up): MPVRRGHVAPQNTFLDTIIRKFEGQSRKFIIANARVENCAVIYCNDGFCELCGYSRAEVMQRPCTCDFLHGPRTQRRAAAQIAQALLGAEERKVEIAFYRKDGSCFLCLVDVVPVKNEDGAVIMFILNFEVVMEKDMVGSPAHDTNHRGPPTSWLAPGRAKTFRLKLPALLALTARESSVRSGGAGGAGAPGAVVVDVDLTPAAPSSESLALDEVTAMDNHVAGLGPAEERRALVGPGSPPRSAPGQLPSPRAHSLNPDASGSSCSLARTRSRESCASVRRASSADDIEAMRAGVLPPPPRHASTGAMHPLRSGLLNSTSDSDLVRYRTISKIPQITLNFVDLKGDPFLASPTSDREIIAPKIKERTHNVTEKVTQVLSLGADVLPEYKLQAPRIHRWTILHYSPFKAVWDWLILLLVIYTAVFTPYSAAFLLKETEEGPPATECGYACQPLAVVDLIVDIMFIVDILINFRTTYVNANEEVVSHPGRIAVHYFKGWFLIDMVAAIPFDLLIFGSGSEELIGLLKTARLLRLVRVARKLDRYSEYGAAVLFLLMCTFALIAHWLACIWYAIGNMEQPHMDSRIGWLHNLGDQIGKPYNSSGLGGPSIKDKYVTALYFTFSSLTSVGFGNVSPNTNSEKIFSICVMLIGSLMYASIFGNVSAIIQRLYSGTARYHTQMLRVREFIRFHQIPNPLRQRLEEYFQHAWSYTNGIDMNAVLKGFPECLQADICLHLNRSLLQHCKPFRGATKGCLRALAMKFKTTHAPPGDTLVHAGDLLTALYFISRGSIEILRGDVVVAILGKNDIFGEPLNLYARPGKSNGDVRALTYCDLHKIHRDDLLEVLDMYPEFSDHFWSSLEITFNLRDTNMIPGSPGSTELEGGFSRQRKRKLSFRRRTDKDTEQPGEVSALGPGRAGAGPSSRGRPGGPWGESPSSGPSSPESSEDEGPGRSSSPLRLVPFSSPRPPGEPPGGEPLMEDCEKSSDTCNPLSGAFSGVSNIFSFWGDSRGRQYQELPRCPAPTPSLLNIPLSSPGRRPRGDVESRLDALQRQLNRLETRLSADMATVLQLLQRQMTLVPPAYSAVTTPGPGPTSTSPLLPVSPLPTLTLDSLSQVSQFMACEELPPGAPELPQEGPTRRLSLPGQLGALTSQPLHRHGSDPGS

Structure (SMILES) | hERG current change (%, negative = inhibition) at 1uM [%]
Cc1nccc2c1[nH]c1ccccc12 | 10.2
O=C(C1CCCN(CCCc2ccccc2)C1)N1CCCCC1 (centres unmarked) | -5.07
CCOc1ccccc1N1CC(O)=C(c2nc3ccccc3s2)C1=N | 5.48
CCOP(=O)(OCC)/C(C#N)=C/c1ccc([N+](=O)[O-])cc1 | -4.07
COc1ccc(Nc2nnc(SCC(=O)N3CCCC3)s2)cc1 | 7.15
CC(=O)Nc1ccc(S(=O)(=O)Nc2ccc(S(=O)(=O)Nc3ncccn3)cc2)cc1 | 8.81
O=C(CSc1nc(Cc2ccccc2)nc2ccccc12)Nc1nc2c(s1)CCCC2 | 15.9
CCCCCCCCCCOC(=O)Cn1c(COc2ccc(Cl)cc2)[n+](C)c2ccccc21.[Cl-] | -79.1
CC(C)(C)OC(=O)N[C@H](C(=O)OC(C)(C)C)c1ccc(C(F)(F)F)cc1 | 12.8
COc1ccc(C)cc1S(=O)(=O)N(CC(=O)N1CCCC1)c1ccccc1 | 4.54
O=P(O)(O)C(O)C(F)(F)C(F)(F)C(F)(F)C(F)F (centres unmarked) | 21.8
COc1ccccc1C(=O)Nc1ccnn1C1CCN(CCC(C)c2ccc(C)o2)CC1 (centres unmarked) | -88.2
COc1ccc(CN2CCN(Cc3ccccc3C(F)(F)F)CC2)c(OC)c1.O=C(O)C(=O)O | -39.5
CCCn1c(SCC(=O)N2CCN(c3ccccc3)CC2)nc2ccccc2c1=O | -4.8
Cc1ccn2c(=O)nc(SCC(=O)NC3CCCCC3)nc2c1 | 2.62
CCn1c(=O)c(C(=O)CN(C)Cc2cccc(OC)c2OC)c(N)n(Cc2ccccc2)c1=O | -18.3
N#Cc1c(N)n(CCOC(=O)c2cccc([N+](=O)[O-])c2)c2nc3ccccc3nc12 | 13.1
CN(C)C(=O)CN1CCN(Cc2nc(CC3CC3)no2)CC1 | 7.17
O=C(Nc1ccnn1C1CCN(Cc2cccc(O)c2)CC1)C1CCCC1 | -14.2
COc1ccc(NC(=S)N(CCCN2CCOCC2)C(C)c2cc3ccccc3o2)cc1 (centres unmarked) | -63.1
COc1ccc(CC(=O)NCC2CCCN(Cc3cccc(C(F)(F)F)c3)C2)cc1 (centres unmarked) | 5.75
Cn1c(CCN2CCCCC2)nc2cc(NC(=O)COc3ccc(Cl)cc3)ccc21 | -89.6
CSCCCN1CCC(n2nccc2NC(=O)CCCc2ccccc2)CC1 | -28.5
Cc1ccc2cc(CCNC(=O)c3ccc(S(=O)(=O)N4CCOCC4)cc3)c(=O)[nH]c2c1C | 11.8
COc1ccc(C(=O)Nc2cccc(-c3ccc4nncn4n3)c2)cc1 | 7.11

Structure (SMILES) | hERG current change (%, negative = inhibition) at 1uM [%]
CCCc1cc(=O)oc2cc(C)cc(OCC(=O)NCCCn3ccnc3)c12 | -66.7
COc1cccc(CNC(=O)CCC2CCCN(Cc3cc(Cl)ccc3O)C2)c1 (centres unmarked) | -20
COc1ccc(Nc2cc(C)nc3ccccc23)cc1.Cl | -15.6
COc1ccc2[nH]c(=O)c(CN(Cc3cccnc3)S(=O)(=O)c3ccccc3F)cc2c1 | 7.89
O=C(CN1CCN(Cc2ccccc2)CC1)Nc1ccc(Cl)cn1 | -70
CCNc1nnc(-c2ccc(C)cc2)o1 | 9.37
COc1ccc(CC(=O)Nc2cc(S(=O)(=O)N3CCCCC3)ccc2N2CCN(C)CC2)cc1 | -7.26
CC(C)C(OC(=O)c1cccs1)C(=O)NCc1ccco1 (centres unmarked) | 12.2
CN(CCOc1ccccc1)C(=O)C1CCC(=O)N(CCc2ccc(Cl)cc2)C1 (centres unmarked) | -51.2
C/C(=N\OC(=O)c1ccc(Cl)cc1)c1nccs1 | 9.4
CCCCCCNC(=O)CC(NS(=O)(=O)c1ccc(NC(C)=O)cc1)C(C)C (centres unmarked) | -0.978
CCCCCCCn1c2c(c(=N)c3ccccc31)CCC2.I | -89.6
CN1/C(=C\C(=O)c2ccco2)C(C)(C)c2ccccc21 | 4.59
CN(C(=O)c1ccc(S(=O)(=O)N2CCCCC2)cc1)C1CCS(=O)(=O)C1 (centres unmarked) | -3.22
CCN(CC(=O)NCc1cccs1)C(=O)c1ccc(-c2ccccc2F)o1 | -7.69
O=C1c2ccccc2C(=O)N1Cc1cccnc1 | 15.6
COc1ccc(C(=O)NC2CCCCCC2)cc1OC1CCN(C(C)=O)CC1 | 7.33
COCCn1c(=N)c(C(=O)NCc2ccco2)cc2c(=O)n3cc(C)ccc3nc21 | -92
O=C(COc1ccc(-n2ccnc2)cc1)Nc1cccc(F)c1 | -13
OCC1(Cc2ccccc2Cl)CCN(C/C=C/c2ccccc2)CC1 | -27.8
CCn1cc(C2N3CC4(C)CN2CC(C)(C3)C4=O)c2ccccc21 (centres unmarked) | 4.63
CC(=O)N1CCC(O)(c2cccc(C(F)(F)F)c2)CC1 | 8.78
CCOC(=O)c1cnc2c(OC)cccc2c1NCc1cccnc1 | -68.1
COc1ccccc1CN1CCCC(C(=O)c2ccccc2SC)C1 (centres unmarked) | -27.3
CCC1CCCN1Cn1cnc2c([nH]c3ccc(Cl)cc32)c1=O (centres unmarked) | -70.9

Structure (SMILES) | hERG current change (%, negative = inhibition) at 1uM [%]
Cc1cccc(-c2nnc(SCc3ccc(C#N)cc3)n2Cc2ccco2)c1 | -44
Cc1ccc(Cn2c(=N)c(C(=O)NCC3CCCO3)cc3c(=O)n4cccc(C)c4nc32)cc1 (centres unmarked) | -85.9
Cc1ccc(-c2nnc3n2CCCCC3)cc1 | 0.609
CCN1CCCC1CNC(=O)c1cc2ccc(OC)cc2[nH]1 (centres unmarked) | 5.34
Cc1nc2nc(SCC(=O)N3CCOCC3)nn2c(C)c1Cc1c(F)cccc1Cl | 3.11
Cn1cnnc1SC(C(=O)Nc1ccc(F)cc1)c1ccccc1 (centres unmarked) | 4.93
COc1ccc(F)c(CN2CCCC(CO)(Cc3cccc(Cl)c3)C2)c1 (centres unmarked) | 11.8
CCN(CC(=O)NCc1ccc(F)cc1)C(=O)CN1CCN(c2cc(Cl)ccc2C)CC1 | -68.2
COc1ccc(CN2CCC(C(=O)N(C)CCc3ccc(OC)c(OC)c3)CC2)c(OC)c1.O=C(O)C(=O)O | -18
CCN1CCN(c2ccc(S(=O)(=O)N3CCCCC3)cc2NC(=O)c2ccc([N+](=O)[O-])o2)CC1 | -73.3
O=c1[nH]c2ccccc2n1C1CCN(CCCC(c2ccc(F)cc2)c2ccc(F)cc2)CC1 | -76.5
Cc1ccc(C(=O)C2CCN(CC(=O)NCc3ccc(F)cc3)CC2)cc1 | -17.5
O=C1NC(=O)C(CCc2ccncc2)(CCc2ccncc2)C(=O)N1CCc1ccc(F)cc1 | -77.1
COc1ccc(Cl)cc1C(=O)Nc1ccccc1N1CCN(C)CC1 | -70.4
COc1ccc(-c2oc3ncn(CCN4CCOCC4)c(=N)c3c2-c2ccc(OC)cc2)cc1 | -7.75
CS(=O)(=O)c1ccc(S(=O)(=O)N2CCC(CO)(CCCc3ccccc3)CC2)cc1 | 4.47
Cc1ccc2sc(NNC(=O)c3ccc4c(c3)OCCO4)nc2c1C | 8.2
COc1ccc(C2c3ccc(O)cc3Oc3ncn(Cc4ccco4)c(=N)c32)cc1 (centres unmarked) | -43.5
Cc1ccc([N+](=O)[O-])cc1S(=O)(=O)Nc1ccc(O)c(Sc2ncn[nH]2)c1 | 14.7
CC(=O)N(c1ccccc1C)S(=O)(=O)c1ccc(Cl)cc1 | 10
CCOc1ccc(NS(=O)(=O)c2ccc3ncsc3c2)cc1 | 12.1
COc1ccc(C[C@H]2CN3C(=NC[C@@H]3C)N2CCNC(=O)CCC2CCCCC2)cc1 | -63.7
Fc1cccc(CCN2C(=S)NC[C@@H]2CC2CCCCC2)c1 | 8.53
O=C(Cc1ccc([N+](=O)[O-])cc1)N1CCN(c2ccc([N+](=O)[O-])cc2)CC1 | -82.5
CCOc1ccc(C(=S)N2CCCC2)cc1 | 5.79

Structure (SMILES) | hERG current change (%, negative = inhibition) at 1uM [%]
Cc1csc(N(C)C(=O)CSc2nnc(COc3ccccc3C)o2)n1 | 6.62
Cc1oc(-c2ccccc2Cl)nc1CN1CCCN(C(=O)c2ccco2)CC1 | -21.4
C=CCNC(=O)c1c(Cl)cccc1Cl | 6.34
CSc1ccc(/C=C2\CCn3c2nc2cc(C(=O)O)ccc2c3=O)cc1 | 15.6
Cc1ccc2oc(C(=O)Nc3ccc(S(=O)(=O)Nc4onc(C)c4C)cc3)cc(=O)c2c1 | 15.4
Cc1cc(C)n2nc(SCc3ccc(C#N)cc3)nc2n1 | 6.64
CCCCCn1c(SC(C)C(C)=O)nc2c1c(=O)[nH]c(=O)n2C (centres unmarked) | -91.2
COCCCn1c(C(=O)Nc2ccc3c(c2)OCO3)cc2c(=O)n3ccccc3nc21 | 13.5
CCOC(=O)C1(CCc2ccccc2)CCN(C(=O)C2CCOCC2)CC1 | -21.2
CN(C)C=O.Cc1cccc(-n2nnnc2SCC(=O)N(CC(C)C)c2c(N)n(CC(C)C)c(=O)[nH]c2=O)c1 | 4.9
COc1ccc(CN2C3CCCC2CC(NC(=O)Nc2cccc(C)c2)C3)cc1 (centres unmarked) | -71.5
Cc1cc(N2CCN(C)CC2)n2nc(-c3ccc(Cl)cc3)nc2n1 | -67.2
O=C(c1cccc(C(F)(F)F)c1)N1CCCC1 | 8.42
COc1ccc(/C(N)=N/OC(=O)CCc2ccccc2)cc1 | 4.26
CCOc1ccccc1CN1CCN(Cc2cccc3c2OCO3)CC1CCO (centres unmarked) | -2.66
Cc1ccccc1C(=O)Nc1ccnn1C1CCN(CCCc2ccccc2)CC1 | -84.5
c1cnc2ccc(C(c3nnnn3C3CCCC3)N3CCN4CCCC4C3)cc2c1 (centres unmarked) | -19.5
CC(=O)Nc1ccc(NC(=O)C(C)OC(=O)CNC(=O)c2cccs2)cc1 (centres unmarked) | 12.5
COc1cc(OC)cc(-c2nc(SCC(=O)Nc3ccccc3F)n[nH]2)c1 | 11.9
Cl.NS(=O)(=O)c1ccc(CCNCc2cc(Br)ccc2OCc2ccccc2)cc1 | -44.9
COc1ccc(CN2CCC(CO)(Cc3cccc(C(F)(F)F)c3)CC2)cc1Cn1cccn1 | -35.3
COCCN(C(=O)CSc1nnc(-c2ccco2)n1C)c1c(N)n(CC(C)C)c(=O)[nH]c1=O | 8.54
N/C(=N\OC(=O)c1cc(-c2ccccc2)nc2ccccc12)c1ccncc1 | 8.01
